# From PubChem BioAssay (EPA / NIEHS)
# The source made the active and inactive calls. The calls were made as follows: active = hit-call score of the fitted dose curve at least 0.9, where 1 is the maximum; inactive = score below 0.9.
# Molecular target: Nuclear respiratory factor 1 (Homo sapiens) (UniProt Q16656)
# Experiment: ATG_NRF1_CIS: Attagene CIS-FACTORIAL HepG2 Assay for human Nuclear Respiratory Factor 1 (NRF1) Orphan Gene (AID 2282987)
# Conditions: HepG2 NRF1 cis-element reporter, Attagene multiplex; actives raise or lower the signal
# In short: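 Measured: fluorescent reporter-specific RT-PCR products from transfected HepG2 cells, separated by capillary electrophoresis. Exposure lasted 24 h. Analysis used bidirectional curve fitting with DMSO as negative control.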
# Sequence of Nuclear respiratory factor 1 (Homo sapiens) (Q16656 whole entry, looked up): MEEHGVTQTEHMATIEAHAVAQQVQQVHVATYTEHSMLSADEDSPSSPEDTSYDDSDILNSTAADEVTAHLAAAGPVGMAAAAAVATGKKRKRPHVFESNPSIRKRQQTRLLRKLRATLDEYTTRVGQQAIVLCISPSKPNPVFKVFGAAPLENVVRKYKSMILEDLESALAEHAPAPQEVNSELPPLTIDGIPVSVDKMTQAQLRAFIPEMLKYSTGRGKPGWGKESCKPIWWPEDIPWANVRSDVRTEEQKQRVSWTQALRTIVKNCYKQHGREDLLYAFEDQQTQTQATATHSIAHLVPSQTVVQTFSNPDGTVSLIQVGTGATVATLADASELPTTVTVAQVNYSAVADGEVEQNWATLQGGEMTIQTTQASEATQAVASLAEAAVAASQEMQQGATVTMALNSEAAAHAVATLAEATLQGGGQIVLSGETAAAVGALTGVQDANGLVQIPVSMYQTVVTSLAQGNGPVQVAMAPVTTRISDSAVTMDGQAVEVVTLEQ
row,SMILES,outcome
1,CCc1nn(C)c(C(=O)NCc2ccc(C(C)(C)C)cc2)c1Cl,inactive
2,CCOC(=O)CC(SP(=S)(OC)OC)C(=O)OCC (stereo not drawn),inactive
3,C=CCC1=C(C)[C@@H](OC(=O)[C@@H]2[C@@H](C=C(C)C)C2(C)C)CC1=O,inactive
4,CC(C)C1(C)N=C(c2nc3ccccc3cc2C(=O)O)NC1=O (stereo not drawn),inactive
5,COP(N)(=O)SC (stereo not drawn),inactive
6,Oc1ccccc1-c1ccccc1,inactive
7,CS/C(C)=N/OC(=O)N(C)SN(C)C(=O)O/N=C(\C)SC,inactive
8,CCCCC(CC)COC(=O)c1ccccc1C(=O)OCC(CC)CCCC (stereo not drawn),inactive
9,CCNc1nc(Cl)nc(NCC)n1,inactive
10,O=C(Nc1ccccc1)Nc1ccnc(Cl)c1,inactive
11,CCCCNC(=O)n1c(NC(=O)OC)nc2ccccc21,inactive
12,CCOC(=O)C(Cl)Cc1cc(-n2nc(C)n(C(F)F)c2=O)c(F)cc1Cl (stereo not drawn),inactive
13,O=C(O)c1nc(Cl)ccc1Cl,inactive
14,COc1nc(C)nc(NC(=O)NS(=O)(=O)c2ccccc2Cl)n1,inactive
15,CN(C)C(=S)SSC(=S)N(C)C,inactive
16,C#CCOS(=O)OC1CCCCC1Oc1ccc(C(C)(C)C)cc1 (stereo not drawn),inactive
17,CNC(=S)S,inactive
18,N#Cc1cc(Br)c(O)c(Br)c1,inactive
19,CCON=C(CC)C1=C(O)CC(c2c(C)cc(C)cc2C)CC1=O (stereo not drawn),inactive
20,O=C(O)COc1nc(Cl)c(Cl)cc1Cl,inactive
21,Cc1c(F)c(F)c(COC(=O)C2C(/C=C(\Cl)C(F)(F)F)C2(C)C)c(F)c1F (stereo not drawn),inactive
22,CC1=C(C(=O)Nc2ccccc2)SCCO1,inactive
23,COP(=S)(OC)Oc1nc(Cl)c(Cl)cc1Cl,inactive
